According to PubChem BioAssay (NCI):
This is part of a sample that, as a whole, favours compounds with a hit. Of some 79,000 tested, about 15% had one in any assay. Unmarked numbers belong to inactive results. Activity calls are given as the source filed them. Cut-off read from the data, not from the text of the source: active = growth inhibition above about 70%; inactive = the rest.

What was measured:
[1] = NCI Yeast Anticancer Drug Screen. Data for the rad50 strain (AID 155);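 note: 0% = growth of vehicle-only cultures of the same strain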; details: S. cerevisiae rad50 strain growth inhibition, active compounds read high
Outline: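 Yeast carrying a defined DNA repair defect were exposed to test compounds, and growth was compared with vehicle-treated controls to give percent inhibition.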

[2] = NCI Yeast Anticancer Drug Screen. Data for the mec2-1 strain (AID 157); details: S. cerevisiae mec2-1 strain, active compounds read high
Outline: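 Compounds were applied to mec2-1 yeast cells. Their growth was then compared with that of vehicle-treated cultures to give growth inhibition.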

[3] = NCI Yeast Anticancer Drug Screen. Data for the sgs1 mgt1 strain (AID 161);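 note: 0% = growth of cultures given vehicle only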; details: S. cerevisiae sgs1 mgt1 strain, active compounds read high
Outline: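 Growth of a repair-deficient yeast mutant was monitored after compound treatment and expressed as inhibition relative to vehicle-treated cultures.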

[4] = NCI Yeast Anticancer Drug Screen. Data for the cln2 rad14 strain (AID 165);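 note: 0% = growth equal to vehicle treated cultures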; details: S. cerevisiae cln2 rad14 strain, active compounds read high
Outline: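 Strain: cln2 rad14 yeast, altered in cell cycle control and DNA damage repair. Read-out: growth inhibition vs vehicle.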

[5] = NCI Yeast Anticancer Drug Screen. Data for the bub3 strain (AID 167); details: S. cerevisiae bub3 mutant strain, active compounds read high
Outline: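 Compounds were applied to a genetically altered yeast strain carrying a cell-cycle control defect. Growth inhibition was scored against vehicle-treated controls.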

[6] = NCI Yeast Anticancer Drug Screen. Data for the mlh1 rad18 strain (AID 175); details: S. cerevisiae mlh1 rad18 strain growth inhibition, active compounds read high
Outline: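 A repair-deficient yeast strain is exposed to test compound, and growth is scored relative to vehicle-treated controls.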

[7] = at 5.0 µM (retest, dose inferred, filed as 0.5)
[8] = at 50.0 µM (retest, dose inferred, filed as 5.0)

Row | Compound | growth inhibition [1, 7] | growth inhibition [1, 8] | growth inhibition ([1]; at 50.0 µM) | growth inhibition [2, 7] | growth inhibition [2, 8] | growth inhibition ([2]; at 50.0 µM) | growth inhibition [3, 7] | growth inhibition [3, 8] | growth inhibition ([3]; at 50.0 µM) | growth inhibition [4, 7] | growth inhibition [4, 8] | growth inhibition ([4]; at 50.0 µM) | growth inhibition [5, 7] | growth inhibition [5, 8] | growth inhibition ([5]; at 50.0 µM) | growth inhibition [6, 7] | growth inhibition [6, 8] | growth inhibition ([6]; at 50.0 µM)
1 | CCCCCCN(CCCCCC)CC(O)c1cc(-c2ccccc2)nc2c(O)cccc12 (configuration not stated) | 4% | 56% | 23.7% | 7% | 73% (active) | 22.6% | -118% | 95% (active) | 93.8% (active) | 4% | 42% | 8.2% | 8% | 92% (active) | 40% | 30% | 87% (active) | 33.5%
2 | Cc1cc(NS(=O)(=O)c2ccc(Nc3c4ccccc4nc4c(C(=O)NC(CO)(CO)CO)cccc34)cc2)no1 | -1% | 17% | 75.2% (active) | -5% | -10% | 23.9% | -1% | -3% | -1.6% | -21% | 17% | 71.5% (active) | 0% | -6% | 6.25% | -2% | 19% | 74% (active)
3 | C[N+]12CC3C4CC(C3C1)C2C4 (configuration not stated) | -19% | -27% | 4.05% | -15% | -13% | -2.9% | -3% | 4% | 12.6% | 29% | 13% | 1.3% | -6% | -12% | 13.6% | -23% | -15% | 7.95%
4 | CCOC(=S)SCc1nc2ccccc2[nH]1 | 9% | 51% | 87% (active) | 3% | 96% (active) | 80.7% (active) | 7% | 15% | 82.6% (active) | 10% | 83% (active) | 69% | 5% | 86% (active) | 76.8% (active) | 3% | 93% (active) | 89.2% (active)
5 | O=S(=O)(O)c1cc2ccccc2c(O)c1N=Nc1ccccc1 | 1% | 97% (active) | -33.1% | -1% | 98% (active) | -16% | 1% | 98% (active) | -3.25% | -16% | 97% (active) | 31.1% | -1% | 98% (active) | -0.1% | 2% | 98% (active) | 7.6%
6 | O=C1C=CC(=O)C(Sc2ccccc2)=C1 | -3% | 98% (active) | 96.8% (active) | 7% | 99% (active) | 98.9% (active) | -4% | 98% (active) | 89.5% (active) | -14% | 93% (active) | 93.3% (active) | -10% | 99% (active) | 94.1% (active) | 24% | 98% (active) | 95.3% (active)
7 | CC(C)(CN1CCCCC1)C(=O)CC(SCCS(=O)(=O)O)c1ccc(Cl)cc1 (configuration not stated) | 16% | 88% (active) | 19.2% | -4% | 91% (active) | 3.7% | -9% | 85% (active) | 39.1% | -1% | 91% (active) | 55.7% | -13% | 97% (active) | 25.6% | 1% | 89% (active) | 11.1%
8 | CC(C)Cc1ncc(CC(C)C)n(O)c1=O | 34% | 97% (active) | 89.2% (active) | 26% | 98% (active) | 87.8% (active) | 41% | 97% (active) | 91% (active) | -6% | 97% (active) | 81.3% (active) | 10% | 99% (active) | 89.5% (active) | 61% | 98% (active) | 89.9% (active)
9 | CN(C)CCC1(C2=CCCC2)CC/C(=C\c2ccccc2Cl)C1=O (configuration not stated) | -1% | 60% | 69.3% | -18% | 28% | 22.6% | 0% | 62% | 42.4% | -10% | 51% | 73% (active) | 19% | 76% (active) | 36.5% | 4% | 92% (active) | 87.8% (active)
10 | Cn1c(N)c(N=Nc2ccc(S(N)(=O)=O)cc2)c(=O)n(C)c1=O | 0% | 24% | -23.8% | 22% | -4% | -6.75% | 7% | 10% | -36.8% | 27% | 8% | 28.7% | 6% | 9% | -44.8% | 5% | 10% | -9.4%
11 | COc1cc(C2c3cc4c(cc3[C@@H](Nc3ccc5c(c3)OCCO5)C3COC(=O)[C@H]23)OCO4)cc(OC)c1O (some centres not stated) | 96% (active) | 93% (active) | 85.2% (active) | 97% (active) | 94% (active) | 91.2% (active) | 99% (active) | 99% (active) | 87.3% (active) | 98% (active) | 99% (active) | 85.8% (active) | 98% (active) | 99% (active) | 87.2% (active) | 95% (active) | 90% (active) | 88.8% (active)
12 | COc1ccc2nc3cc(Cl)ccc3c(Nc3ccc(O)c(CNCCO)c3)c2c1 | -27% | 63% | 88.9% (active) | -1% | -6% | 31.9% | -5% | 44% | 81% (active) | -2% | -11% | 17.2% | 0% | -4% | -7.15% | -9% | 12% | 29.6%
13 | C[n+]1c(-c2ccc(/C=C/C=N\NC(=O)c3ccc(C(=O)N/N=C\C=C\c4ccc(-c5cn6ccccc6[n+]5C)cc4)cc3)cc2)cn2ccccc21 | 18% | 98% (active) | 96.1% (active) | 5% | 97% (active) | 96.8% (active) | 16% | 98% (active) | 96.8% (active) | 22% | 97% (active) | 96.3% (active) | 36% | 97% (active) | 95.5% (active) | 21% | 97% (active) | 96.8% (active)
14 | Cc1ccc(O)c2c(NCCCCCCNc3cc(C)[n+](C)c4c(C)ccc(O)c34)cc(C)[n+](C)c12 | -1% | 87% (active) | 89% (active) | 0% | 76% (active) | 90.4% (active) | -1% | 71% (active) | 92.7% (active) | 5% | 60% | 72.7% (active) | -6% | 76% (active) | 77.5% (active) | -2% | 84% (active) | 90.2% (active)
15 | CN(C)CC(CN(C)C)C(=O)c1ccc(Oc2ccccc2)cc1 | 75% (active) | 99% (active) | 99.5% (active) | 75% (active) | 99% (active) | 99.7% (active) | 85% (active) | 99% (active) | 99.4% (active) | 33% | 99% (active) | 99.6% (active) | 69% | 99% (active) | 99.5% (active) | 90% (active) | 99% (active) | 99.4% (active)
16 | N#CC1C=C(Cl)c2ccc(Cl)cc2N1C(=O)c1ccccc1 (configuration not stated) | 2% | 96% (active) | 98.8% (active) | 17% | 99% (active) | 99.2% (active) | 3% | 99% (active) | 99.3% (active) | 2% | 99% (active) | 99.4% (active) | 0% | 98% (active) | 98.3% (active) | 23% | 99% (active) | 99.2% (active)
17 | COc1cccc(C(=O)C(CN(C)C)CN(C)C)c1 | 22% | 70% (active) | 12.2% | 26% | 69% | 30.2% | 24% | 88% (active) | 61% | 24% | 79% (active) | 33% | 24% | 85% (active) | 71.2% (active) | 30% | 93% (active) | 3%
18 | C/C(=N\NC(=S)N1CCN(c2ccccn2)CC1)c1ccccn1 | 46% | 99% (active) | 87.7% (active) | 35% | 100% (active) | 90.2% (active) | 35% | 99% (active) | 89.8% (active) | 21% | 98% (active) | 83.2% (active) | 63% | 100% (active) | 90.1% (active) | 58% | 99% (active) | 88.3% (active)
19 | CC(NNC(=S)N1CC2CCC(CC2)C1)c1cc2ccccc2cn1 (configuration not stated) | 97% (active) | 97% (active) | 96.9% (active) | 97% (active) | 99% (active) | 97.4% (active) | 98% (active) | 99% (active) | 94.5% (active) | 72% (active) | 61% | 92.6% (active) | 98% (active) | 99% (active) | 98.2% (active) | 98% (active) | 99% (active) | 98% (active)
